Assay results reported in the supplement of paper PMC6555819.

tested on: PPARg DBDmut:RXRa IVT, anti-PPARg (DBD mutation: PPARg1 K132A/R137A, NR concentration 270 nM, RXRa partner concentration 90 nM); assay: PBM binding z-score (relative to random genomic background probes); higher = stronger binding; sequences stand for … in GC…GCGATTGACAGCGTAGAATGAAGG
Method in brief: (§1)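 The probes on custom Agilent 4×180K protein-binding microarrays were double-stranded, with 34-nt variable regions bearing direct-repeat seeds, single-nucleotide variants, half-site ablations and random human genomic background sequences. Incubation lasted 1 h with ligand-free nuclear receptor dimers in PBS pH 7.4, 2% milk, 0.02% Triton X-100, 1 mM DTT, 0.2 mg/mL BSA and 0.4 mg/ml salmon testes DNA. Antibodies against each partner (one per run) detected bound dimers, and fluorescence scans were regression-normalized. Binding z-scores take the random background probes as reference.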

Compared with CGAACTAGGTCAAGGACAGTGAGTCTCCGCACGC, TCATATAGGTAAATGCTAGGTGACAGTCCGATCT is lower in PBM binding z-score: 4.66 for the first, 1.51 for the second.

Compared with ATATGTAGGTTATCGTGTCATTCAGTTTGCGCAT, GCTTACGGGTCAAAGGTTATATCATGAATAGAAT is higher in PBM binding z-score: 2.49 for the first, 2.65 for the second.

First: TCTTGTAGACCAACAGGAGGTTAAGAAAGATCGA
Second: TCTGCTAGGTCAACGCTGGTCAGCTAATCTGCTA
The PBM binding z-score of the first is lower: -0.365 for the first, 0.648 for the second.

Going from ATCTCTAGGTTACAAGTTCAGTGAAAGAGAGGAC to CCTGCTGGGTCAATGGTCAGCTAAAGCAGCTCGC, the PBM binding z-score falls from 1.99 to -1.4.

Going from TCATATAGGTAAGCAGGTGAAAGTCCGTAAGTTA to CCTACTGGGCCAAAAAGGTCTTTGATGCCGATAA, the PBM binding z-score falls from 0.357 to -0.719.

Compared with CGAACTAGGTCAAGGTCAAAGTCGGTTTGTGCCA, GTACCAAAGTGAATAGGTCGTTGATGAGTAGGCG is lower in PBM binding z-score: 3.32 for the first, 0.259 for the second.

First: GGAACGAGGGCAAGTTCATAGCAGAGTTTGATGG
Second: ACTTACGGGGCAACGAGGTTATAGCACGCGTATA
The PBM binding z-score of the first is lower: -0.982 for the first, 0.904 for the second.

Going from GCTTACGGGGCAAAGGTTATAGCATGAATAGAAT to ATCTCTAGGTAAGACTGAGTTCAGTGAAGAACGC, the PBM binding z-score falls from 0.825 to 0.582.

Compared with ATCGAAAGGTCCTGAGGTGAGTATACAGAAAGGC, TCGAGTAGGTTACCAATGGGGCATTGAGCTTTCT is lower in PBM binding z-score: 0.834 for the first, -0.293 for the second.

Going from CCTACTGGGCCACGAAAGGTCATTGATTCAGTGA to CAAACTAGGTCACGAAAGGACAAAGTCGAATGAC, the PBM binding z-score rises from 0.883 to 5.83.

Going from AGAATGAGGTAATTAAGATCAGGGAATTGCGGTC to ACTAGCTGGTCAGCTGAGGTCACACACAATTCGG, the PBM binding z-score falls from 0.265 to 0.106.

First: ACTATTAGTGGAGACGAGGGCAACCGATAGGTTG
Second: CAGACTAGGTCAAGGTCAAAGTCGGTTTGTGCCA
The PBM binding z-score of the first is lower: 0.383 for the first, 3.1 for the second.

First: TTTTGTAGATCAATAGAGGTTAAGAAAGTGCGCT
Second: CCTAGTTGGTTAGGAGGTCACACACCGGATATGA
The PBM binding z-score of the first is higher: 1.51 for the first, 0.832 for the second.

Going from CTGACTGGGGCAAGGTTACCATAACGCACAGCCA to GGAACGAGGGCAAAGTCGATAGCATCTGTCGACG, the PBM binding z-score rises from 0.266 to 0.306.

Going from TCATATATGTAATACAGGTGAAAGTCGGCATCTA to CAAACTAGGTCAAAGGTGAAAGTCGAGCCAACCA, the PBM binding z-score rises from 1.39 to 5.06.

Going from CAAACTAGGTCAAGAGGTCTAAGTCCGCTTCCCG to TTACCAAGGTGAAAGGTCGTTGTTGCACGCCTTG, the PBM binding z-score falls from 1.43 to -0.135.

Compared with CCGAGTTGGTTATGGGGCATTCAGGCAACGGTGA, CACCCTAGGTCAGGGCCAGTATAGGAGGAACGTT is higher in PBM binding z-score: -0.435 for the first, -0.28 for the second.

Compared with AGAATGAGGTTATTAAGATCGGGGAATTGCGGTC, TGAATGATGTTAAAGATCAGGGAACGTGGCGTCG is higher in PBM binding z-score: 0.666 for the first, 0.678 for the second.

Going from CAGCCTAGGTCAGGGCCAGTACAGGAGGAACGTT to TGAATGAGTTTATAAGATCAGGGAACGTTGCAAA, the PBM binding z-score rises from -0.899 to 0.631.

In the case of ATACCAAGGTAATCGTGAGGTCGTTGATACTAAC, the PBM binding z-score is reported as 0.385.

tested on: PPARg DBDmut IVT, anti-PPARg (DBD mutation: PPARg1 K132A/R137A, NR concentration 270 nM); assay: as above
Method in brief: as §1

Compared with CGAACTAGGTCAAGGACAGTGAGTCTCCGCACGC, TCATATAGGTAAATGCTAGGTGACAGTCCGATCT is lower in PBM binding z-score: 1.15 for the first, 0.754 for the second.

Compared with ATATGTAGGTTATCGTGTCATTCAGTTTGCGCAT, GCTTACGGGTCAAAGGTTATATCATGAATAGAAT is lower in PBM binding z-score: 2.15 for the first, 2.07 for the second.

Compared with TCTTGTAGACCAACAGGAGGTTAAGAAAGATCGA, TCTGCTAGGTCAACGCTGGTCAGCTAATCTGCTA is lower in PBM binding z-score: 0.137 for the first, 0.00924 for the second.

Going from ATCTCTAGGTTACAAGTTCAGTGAAAGAGAGGAC to CCTGCTGGGTCAATGGTCAGCTAAAGCAGCTCGC, the PBM binding z-score falls from 3.28 to -0.684.

First: TCATATAGGTAAGCAGGTGAAAGTCCGTAAGTTA
Second: CCTACTGGGCCAAAAAGGTCTTTGATGCCGATAA
The PBM binding z-score of the first is higher: 0.715 for the first, -0.578 for the second.

Going from CGAACTAGGTCAAGGTCAAAGTCGGTTTGTGCCA to GTACCAAAGTGAATAGGTCGTTGATGAGTAGGCG, the PBM binding z-score falls from 1.2 to -0.53.

Going from GGAACGAGGGCAAGTTCATAGCAGAGTTTGATGG to ACTTACGGGGCAACGAGGTTATAGCACGCGTATA, the PBM binding z-score rises from -0.116 to 0.257.

Going from GCTTACGGGGCAAAGGTTATAGCATGAATAGAAT to ATCTCTAGGTAAGACTGAGTTCAGTGAAGAACGC, the PBM binding z-score falls from 1.35 to 0.923.

Going from ATCGAAAGGTCCTGAGGTGAGTATACAGAAAGGC to TCGAGTAGGTTACCAATGGGGCATTGAGCTTTCT, the PBM binding z-score falls from 0.602 to -0.233.

Going from CCTACTGGGCCACGAAAGGTCATTGATTCAGTGA to CAAACTAGGTCACGAAAGGACAAAGTCGAATGAC, the PBM binding z-score rises from -0.339 to 2.82.

Compared with AGAATGAGGTAATTAAGATCAGGGAATTGCGGTC, ACTAGCTGGTCAGCTGAGGTCACACACAATTCGG is lower in PBM binding z-score: -0.0371 for the first, -0.428 for the second.

Compared with ACTATTAGTGGAGACGAGGGCAACCGATAGGTTG, CAGACTAGGTCAAGGTCAAAGTCGGTTTGTGCCA is lower in PBM binding z-score: 0.735 for the first, 0.467 for the second.

First: TTTTGTAGATCAATAGAGGTTAAGAAAGTGCGCT
Second: CCTAGTTGGTTAGGAGGTCACACACCGGATATGA
The PBM binding z-score of the first is higher: 1.54 for the first, 1.05 for the second.

Compared with CTGACTGGGGCAAGGTTACCATAACGCACAGCCA, GGAACGAGGGCAAAGTCGATAGCATCTGTCGACG is lower in PBM binding z-score: 0.0884 for the first, 0.0307 for the second.

Compared with TCATATATGTAATACAGGTGAAAGTCGGCATCTA, CAAACTAGGTCAAAGGTGAAAGTCGAGCCAACCA is higher in PBM binding z-score: 1.75 for the first, 3.41 for the second.

Going from CAAACTAGGTCAAGAGGTCTAAGTCCGCTTCCCG to TTACCAAGGTGAAAGGTCGTTGTTGCACGCCTTG, the PBM binding z-score falls from 2.57 to 0.857.

First: CCGAGTTGGTTATGGGGCATTCAGGCAACGGTGA
Second: CACCCTAGGTCAGGGCCAGTATAGGAGGAACGTT
The PBM binding z-score of the first is lower: -0.836 for the first, -0.553 for the second.

Compared with AGAATGAGGTTATTAAGATCGGGGAATTGCGGTC, TGAATGATGTTAAAGATCAGGGAACGTGGCGTCG is higher in PBM binding z-score: -0.0579 for the first, 0.88 for the second.

First: CAGCCTAGGTCAGGGCCAGTACAGGAGGAACGTT
Second: TGAATGAGTTTATAAGATCAGGGAACGTTGCAAA
The PBM binding z-score of the first is lower: -1.34 for the first, 0.748 for the second.

ATACCAAGGTAATCGTGAGGTCGTTGATACTAAC showed a PBM binding z-score of 0.929.
